Test systems include NCI-H23 lung; NCI-H226 lung; NCI-H322M lung; NCI-H460 lung; HOP-92 NSCLC; NCI-H522 lung; A549/ATCC NSCLC; 786-0 renal; COLO 205 colon; DU-145 prostate; K-562 leukemia; MALME-3M melanoma; MDA-MB-231 breast; RXF 393 renal; SF-268 CNS; SF-295 CNS; SF-539 CNS; UACC-257 melanoma; M14 melanoma.
What all share (assay): NCI-60 one-dose screen, 48 h (100 = growth as untreated, 0 = no growth, -100 = all killed)
What all share (conditions): 10 µM unless noted

This is part of a sample that, as a whole, favours compounds with a hit. Of some 83,000 tested, about 20% had one in any assay.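 Single-concentration screen, 48 h exposure, 96-well plates. Endpoint: percent growth. Below 10 = active.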 A number with no mark means an inactive call. Calls of active or inactive are those of the source.

`Clc1ccc2[nH]cc(-c3nn4cc(-c5ccncc5)nc4s3)c2c1`: the growth in the experiment on NCI-H23 lung was 43.1%; with NCI-H226 lung, 22.7%; in the experiment on NCI-H322M lung, 49.2%; with NCI-H460 lung, 10.1%; in the experiment on HOP-92 NSCLC, 33.8%; in the experiment on NCI-H522 lung it was 36.4%. Also, the growth is 68.6% with A549/ATCC NSCLC; 69.9% with 786-0 renal; 69.5% in the experiment on COLO 205 colon; 53.1% in the experiment with DU-145 prostate; 49% with K-562 leukemia; 26.9% in the experiment on MALME-3M melanoma. For the same compound, the growth was 50.8% in the experiment on MDA-MB-231 breast; 79% with RXF 393 renal; 39.1% with SF-268 CNS; 71% in the experiment on SF-295 CNS; 25.8% with SF-539 CNS; 90.7% in the experiment on UACC-257 melanoma. In addition, in the experiment on M14 melanoma, the growth was 67.7%.

Take `CCCCCCCCCCCC(=O)NC(C)(C)C(=O)N1CCCC1C(=O)NC(C)(C)C(=O)NC(C)(C)C(=O)N1CCCC1C(=O)NC(C)(C)C(=O)NC(C)(C)C(=O)N1CCCC1C(=O)NC(C)C(=O)NCCC(=O)NC(C)C(=O)NC(C)(C)C(=O)NC(C)(C)C(=O)NC(C)(C)C(=O)NCCC(=O)NC(C)(C)C(=O)NC(C)(C)C(=O)NC(C)(C)C(=O)NC(C)C(=O)NCCC(=O)O` (stereo not given): the growth in the experiment on NCI-H23 lung is -92.9% (active); with NCI-H226 lung it was -61.8% (active); in the experiment with NCI-H322M lung it was -99.6% (active); with NCI-H460 lung, -79.7% (active); in the experiment with HOP-92 NSCLC it was -96% (active); in the experiment with NCI-H522 lung, -89.8% (active). The growth with A549/ATCC NSCLC was -77.9% (active); with 786-0 renal, -96.3% (active); in the experiment on COLO 205 colon it was -89.2% (active); in the experiment with DU-145 prostate, -99.4% (active); in the experiment on K-562 leukemia, -65.4% (active); in the experiment on MALME-3M melanoma it was -89.4% (active). Besides, the growth in the experiment on MDA-MB-231 breast was -87.5% (active); with RXF 393 renal, -94.5% (active); in the experiment with SF-268 CNS, -60.6% (active); in the experiment on SF-295 CNS, -97.1% (active); in the experiment with SF-539 CNS it was -92% (active); with UACC-257 melanoma, -91.8% (active). Also, the growth in the experiment on M14 melanoma was -97.3% (active).

For the compound `C/C(=N\NC(N)=S)c1nnn(-c2ccc([N+](=O)[O-])cc2)c1C`, the growth with NCI-H23 lung is 95.4%; with NCI-H226 lung, 93.1%; in the experiment with NCI-H322M lung, 95.3%; in the experiment on NCI-H460 lung it was 100%; in the experiment with HOP-92 NSCLC it was 98.7%; in the experiment with NCI-H522 lung, 89.6%. Moreover, the growth was 103% in the experiment with A549/ATCC NSCLC; 103% in the experiment with 786-0 renal; 103% in the experiment on COLO 205 colon; 104% with DU-145 prostate; 119% in the experiment with K-562 leukemia; 92.8% in the experiment on MALME-3M melanoma. Also, the growth is 96.2% in the experiment with MDA-MB-231 breast; 66.2% in the experiment with RXF 393 renal; 97% in the experiment on SF-268 CNS; 98.8% in the experiment with SF-295 CNS; 97.5% with SF-539 CNS; 98.4% in the experiment with UACC-257 melanoma. Besides, in the experiment with M14 melanoma, the growth is 99.5%.

Take `CCN(CC)S(=O)(=O)c1ccc(-c2nc(C(Cl)Cl)nc3cc(-c4ccc(F)cc4)nn23)cc1`: the growth in the experiment on NCI-H23 lung is 21.7%; in the experiment with NCI-H226 lung, 77.3%; in the experiment with NCI-H322M lung, 41.4%; in the experiment with NCI-H460 lung, 10.2%; in the experiment on HOP-92 NSCLC, -3.41% (active); with NCI-H522 lung, 79.3%. Also, the growth in the experiment with 786-0 renal is 76.5%; in the experiment on COLO 205 colon it was 8.9% (active); with DU-145 prostate it was 16%; in the experiment with K-562 leukemia it was 34.6%; in the experiment with MALME-3M melanoma it was 57.6%; in the experiment on MDA-MB-231 breast it was 1.34% (active). The growth with RXF 393 renal was -30.2% (active); with SF-268 CNS, 48.5%; in the experiment on SF-295 CNS, 32.6%; in the experiment on SF-539 CNS, 18.4%; in the experiment with UACC-257 melanoma, 67.7%; in the experiment on M14 melanoma it was 47.1%.

Take `COc1ccc(Cn2cc(C#N)c(N)c2C(C)=O)cc1`: the growth is 101% in the experiment with NCI-H23 lung; 101% with NCI-H226 lung; 98.8% in the experiment on NCI-H322M lung; 104% in the experiment on NCI-H460 lung; 87.5% in the experiment on HOP-92 NSCLC; 102% in the experiment on NCI-H522 lung. The growth in the experiment on A549/ATCC NSCLC is 110%; in the experiment on 786-0 renal, 111%; with DU-145 prostate, 107%; with K-562 leukemia, 103%; in the experiment with MALME-3M melanoma it was 102%; with MDA-MB-231 breast, 94.8%. The growth with RXF 393 renal is 102%; in the experiment on SF-268 CNS, 96.5%; in the experiment on SF-295 CNS it was 110%; with SF-539 CNS, 99.5%; in the experiment on UACC-257 melanoma, 106%; with M14 melanoma, 110%.

In the case of `NS(=O)(=O)c1ccc(Nc2nc(N/N=C/C=C/c3ccccc3)nc(Nc3ccccc3)n2)cc1`, the growth is 40.1% with NCI-H23 lung; 58.6% in the experiment with NCI-H226 lung; 56.8% in the experiment on NCI-H322M lung; 6.23% (active) in the experiment on NCI-H460 lung; 83.9% in the experiment with HOP-92 NSCLC; 66.4% in the experiment on NCI-H522 lung. The growth in the experiment with A549/ATCC NSCLC was 69.3%; with 786-0 renal, 37.6%; in the experiment on COLO 205 colon it was 55.3%; in the experiment on DU-145 prostate, 42.5%; with K-562 leukemia, 27.1%; in the experiment on MALME-3M melanoma it was 50.7%. Also, the growth was 47.9% in the experiment with MDA-MB-231 breast; -8.45% (active) with RXF 393 renal; 46% in the experiment on SF-268 CNS; 44.5% with SF-295 CNS; 39.4% with SF-539 CNS; 79.2% in the experiment on UACC-257 melanoma. In addition, in the experiment on M14 melanoma, the growth was 40.3%.

As for `Clc1ccc2c(N/N=C/c3c[nH]c4ccccc34)ccnc2c1`, the growth was -88.2% (active) in the experiment on NCI-H23 lung; -52.1% (active) in the experiment on NCI-H226 lung; -89.9% (active) with NCI-H322M lung; -87.2% (active) with NCI-H460 lung; -88.7% (active) in the experiment on HOP-92 NSCLC; -77.6% (active) with NCI-H522 lung. Moreover, the growth with A549/ATCC NSCLC was -24.3% (active); in the experiment on 786-0 renal, -89.8% (active); in the experiment with COLO 205 colon, -85.4% (active); in the experiment with DU-145 prostate, -90.2% (active); in the experiment with K-562 leukemia it was -22.1% (active); with MALME-3M melanoma, -95.8% (active). Moreover, the growth with MDA-MB-231 breast was -83.5% (active); in the experiment on RXF 393 renal, -87.2% (active); in the experiment with SF-268 CNS it was -58.4% (active); in the experiment on SF-295 CNS, -85.3% (active); in the experiment on SF-539 CNS, -86.7% (active); in the experiment on UACC-257 melanoma, -91.8% (active). Further, in the experiment with M14 melanoma, the growth was -89.3% (active).

Turning to `CCOP(=O)(OCC)OC[C@]12CCC(C)(C)CC1C1=CC[C@@H]3[C@@]4(C)CCCNC(C)(C)[C@@H]4CC[C@@]3(C)[C@]1(C)CC2` (stereo not given in full), the growth is 85.2% in the experiment on NCI-H23 lung; 89% in the experiment with NCI-H226 lung; 95.7% with NCI-H322M lung; 55.1% with NCI-H460 lung; 64.8% in the experiment on HOP-92 NSCLC; 90.2% in the experiment on NCI-H522 lung. In addition, the growth was 70.8% in the experiment with A549/ATCC NSCLC; 69.4% in the experiment with 786-0 renal; 3.12% (active) in the experiment on COLO 205 colon; 82.6% in the experiment with DU-145 prostate; 2.53% (active) in the experiment with K-562 leukemia; 103% in the experiment on MALME-3M melanoma. For the same compound, the growth in the experiment on MDA-MB-231 breast is 81.1%; in the experiment with RXF 393 renal, 64%; with SF-268 CNS, 80.2%; in the experiment on SF-295 CNS it was 99.3%; with SF-539 CNS, 86.3%; in the experiment with UACC-257 melanoma, 98.2%. In addition, the growth in the experiment on M14 melanoma was 83.3%.

Source of the values: PubChem BioAssay (NCI).
